In PubChem BioAssay AID1159580 (chemical genetic matrix, 2015):
Screen size: about 5,500 compounds; about 2,000 (36%) were called active. Roughly 18% stayed inconclusive and do not appear here. Rule as the data show it: active = normalized growth mostly below about 0.91 (no sharp cut-off); inconclusive = no clear call, values can overlap the other calls; inactive = mostly above about 0.92. The list shows a part of the results.

Experiment: chemical genetic growth profiling, strain panel (AID 1159580);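 also: tested at 20 µM; growth read once vehicle control cultures reached saturation at 30 °C; 1 = growth at the plate median or of vehicle wells; lower values mean less growth of the strain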
Conditions: S. cerevisiae deletion strains, growth OD

Measured: normalized growth

C=CCS(=O)C[C@H](N)C(=O)O (some centres undefined)
inactive: locus YAL021C, strain ccr4, stronger effect = lower value 1 | locus YAL026C, strain drs2, stronger effect = lower value 1 | locus YAL030W, strain snc1, stronger effect = lower value 0.982 | locus YBL061C, strain skt5, stronger effect = lower value 1 | locus YBR009C, strain hhf1, stronger effect = lower value 1 | locus YBR023C, strain chs3, stronger effect = lower value 1 | locus YBR171W, strain sec66, stronger effect = lower value 0.982 | locus YBR231C, strain swc5, stronger effect = lower value 0.981 | locus YBR279W, strain paf1, stronger effect = lower value 0.999 | locus YCL011C, strain gbp2, stronger effect = lower value 0.992 | locus YCL016C, strain dcc1, stronger effect = lower value 1.02 | locus YCL069W, strain vba3, stronger effect = lower value 0.984 | locus YCR088W, strain abp1, stronger effect = lower value 0.986 | locus YDL005C, strain med2, stronger effect = lower value 1 | locus YDL040C, strain nat1, stronger effect = lower value 1.01 | locus YDR001C, strain nth1, stronger effect = lower value 1 | locus YDR069C, strain doa4, stronger effect = lower value 0.985 | locus YDR137W, strain rgp1, stronger effect = lower value 0.97 | locus YDR159W, strain sac3, stronger effect = lower value 0.996 | locus YDR195W, strain ref2 0.986 | locus YDR297W, strain sur2, stronger effect = lower value 1 | locus YDR334W, strain swr1, stronger effect = lower value 1.01 | locus YDR335W, strain msn5, stronger effect = lower value 0.991 | locus YDR392W, strain spt3, stronger effect = lower value 0.979 | locus YEL003W, strain gim4, stronger effect = lower value 1 | locus YEL037C, strain rad23, stronger effect = lower value 1.01 | locus YEL061C, strain CIN8 (second series), stronger effect = lower value 1.01 | locus YER015W, strain faa2, stronger effect = lower value 1 | locus YER016W, strain bim1, stronger effect = lower value 0.982 | locus YER111C, strain swi4, stronger effect = lower value 1.01 | locus YER155C, strain BEM2 (second series), stronger effect = lower value 0.961 | locus YFR010W, strain ubp6, stronger effect = lower value 0.998 | locus YGL167C, strain pmr1, stronger effect = lower value 0.997 | locus YGL173C, strain kem1, stronger effect = lower value 0.999 | locus YGL227W, strain vid30, stronger effect = lower value 0.969 | locus YGL240W, strain doc1, stronger effect = lower value 0.994 | locus YGL253W, strain hxk2, stronger effect = lower value 1 | locus YHR013C, strain ard1, stronger effect = lower value 0.981 | locus YHR027C, strain rpn1, stronger effect = lower value 0.994 | locus YHR030C, strain SLT2, stronger effect = lower value 1.02 | locus YHR079C, strain IRE1, stronger effect = lower value 1.01 | locus YHR142W, strain chs7, stronger effect = lower value 1.02 | locus YJL092W, strain hpr5, stronger effect = lower value 0.999 | locus YJL095W, strain BCK1 (second series), stronger effect = lower value 0.998 | locus YJL095W, strain BCK1, stronger effect = lower value 1.03 | locus YJL115W, strain asf1, stronger effect = lower value 0.992 | locus YJL129C, strain trk1, stronger effect = lower value 0.997 | locus YJL154C, strain vps35, stronger effect = lower value 0.995 | locus YJL164C, strain tpk1, stronger effect = lower value 0.997 | locus YJL166W, strain qcr8, stronger effect = lower value 0.991 | locus YJL187C, strain SWE1, stronger effect = lower value 0.998 | locus YJR066W, strain TOR1, stronger effect = lower value 0.952 | locus YKL160W, strain elf1, stronger effect = lower value 1 | locus YKR026C, strain gcn3, stronger effect = lower value 0.984 | locus YKR091W, strain srl3, stronger effect = lower value 0.986 | locus YLL001W, strain dnm1, stronger effect = lower value 1.01 | locus YLL026W, stronger effect = lower value 0.994 | locus YLL041C, strain sdh2, stronger effect = lower value 0.995 | locus YLR027C, strain aat2, stronger effect = lower value 1 | locus YLR113W, strain HOG1, stronger effect = lower value 1.02 | locus YLR221C, strain rsa3, stronger effect = lower value 1 | locus YLR258W, strain gsy2, stronger effect = lower value 0.987 | locus YLR262C, strain YPT6 (second series), stronger effect = lower value 0.987 | locus YLR320W, strain mms22, stronger effect = lower value 1 | locus YLR342W, strain FKS1, stronger effect = lower value 0.996 | locus YLR357W, strain rsc2, stronger effect = lower value 0.961 | locus YLR370C, strain arc18, stronger effect = lower value 0.995 | locus YLR384C, strain iki3, stronger effect = lower value 0.994 | locus YML120C, strain ndi1, stronger effect = lower value 0.992 | locus YMR058W, strain fet3, stronger effect = lower value 0.998 | locus YMR125W, strain sto1, stronger effect = lower value 0.991 | locus YMR129W, stronger effect = lower value 0.976 | locus YMR205C, strain PFK2, stronger effect = lower value 1.01 | locus YMR231W, strain pep5, stronger effect = lower value 0.998 | locus YNL071W, strain lat1, stronger effect = lower value 0.988 | locus YNL183C, strain NPR1, stronger effect = lower value 0.971 | locus YNL209W, strain ssb2, stronger effect = lower value 0.985 | locus YNL248C, strain rpa49, stronger effect = lower value 1 | locus YNL322C, strain KRE1 (second series), stronger effect = lower value 0.98 | locus YNR049C, strain mso1, stronger effect = lower value 0.997 | locus YOR001W, strain rrp6, stronger effect = lower value 1.01 | locus YOR070C, strain gyp1, stronger effect = lower value 1 | locus YOR080W, strain dia2, stronger effect = lower value 1.01 | locus YOR083W, strain WHI5, stronger effect = lower value 0.962 | locus YOR106W, strain vam3, stronger effect = lower value 1 | locus YOR231W, strain MKK1, stronger effect = lower value 1.01 | locus YOR265W, strain rbl2, stronger effect = lower value 1.01 | locus YOR270C, strain vph1, stronger effect = lower value 1.02 | locus YOR290C, strain snf2, stronger effect = lower value 1 | locus YPL051W, strain arl3, stronger effect = lower value 0.983 | locus YPL078C, strain atp4, stronger effect = lower value 1.02 | locus YPL106C, strain sse1, stronger effect = lower value 0.929 | locus YPL240C, strain hsp82, stronger effect = lower value 0.983 | locus YPL256C, strain CLN2, stronger effect = lower value 1.02
